Bioassay records (PubChem)
Ba/F3 V617F tox = lowers viability of Ba/F3 cells expressing EpoR and JAK2V617F; ATP luminescence; inhibition, % at 5.6 µM; 220,000 compounds, 1.1% hits; AID 1446;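 active means inhibition above the campaign mean plus 3 SD over all tested compounds, cut at about 24% in these data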;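 further: cytokine-independent growth of Ba/F3 cells driven by EpoR plus mutant JAK2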
IEC-6 tox-1 = kills IEC-6 intestinal cells in KLF5 counter-screen; IEC-6 cytotoxicity, luminescence viability; 290,000 compounds, 0.78% hits; inhibition, % at 5 µM
APP transl inh = APP translation inhibition | SH-SY5Y APP 5'UTR-luciferase reporter, luminescence | inhibition, % at 2 µM | 190,000 compounds, 0.82% hits;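 active means inhibition above a set limit, derived from the sample mean plus 3 SD, cut at about 45% in these data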
KLF5 inhibitor = suppresses KLF5 promoter-driven expression; inhibition, % at 5 µM; 290,000 compounds, 0.23% hits; DLD-1 KLF5 promoter-luciferase reporter, luminescence;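 active means inhibition above a per-plate limit of that plate's mean compound inhibition plus 3 SD, cut at about 60% in these data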;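 further: higher means less KLF5 promoter-driven luciferase light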
BaF3 tox = counter-screen for JAK2V617F inhibitors: parental Ba/F3 viability inhibitors; CellTiter-Glo ATP luminescence; inhibition, % at 5.6 µM; 220,000 compounds, 1.1% hits; AID 1486;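 active means inhibition above a per-campaign cutoff, the mean inhibition of all tested compounds plus 3 SD, cut at about 27% in these data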
BaF3 parental 2 = counter-screen for JAK2V617F inhibitors: parental Ba/F3 viability inhibitors; shares compounds with Ba/F3 V617F tox; CellTiter-Glo luminescence; cells kept alive by added IL-3; inhibition, % at 5.6 µM; 580 compounds, 31% hits; AID 1520;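 active means cell growth inhibition above the hit limit set in the earlier mutant JAK2 cell screen, cut at about 27% in these data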
JAK2V617F confrm = Ba/F3 EpoR-JAK2V617F viability loss, confirmation; shares compounds with Ba/F3 V617F tox; CellTiter-Glo luminescence; inhibition, % at 5.6 µM; 580 compounds, 66% hits; AID 1521;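 active means mean inhibition above the hit cutoff derived in the earlier primary screen, cut at about 25% in these data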;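 further: higher means lower luminescence from reduced cell ATP and viability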
KLF5 inh confirm = KLF5 inhibition, confirmation assay; DLD-1 KLF5 promoter firefly luciferase reporter, luminescence; AID 1834; inhibition, % at 4 µM; 610 compounds, 79% hits; shares compounds with KLF5 inhibitor;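 active means inhibition above a set limit taken from the earlier primary screen, cut at about 63% in these data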
IEC-6 tox-2 = rat IEC-6 cytotoxicity, KLF5 inhibitor counter-screen. shares compounds with KLF5 inhibitor. IEC-6 rat intestinal cells, viability luminescence. inhibition, % at 4 µM. 610 compounds, 56% hits. AID 1905; in the data active means inhibition above about 23%;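 further: cells exposed to compounds for 48 hours before viability read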
IEC-6 tox confirm = confirmation of cytotoxic compounds in rat IEC-6 intestinal epithelial cells. inhibition, % at 5 µM. IEC-6 rat intestinal epithelial viability, luminescence. shares compounds with IEC-6 tox-1. AID 1907. 1,900 compounds, 63% hits
Hits are given with their value; . = inactive; / = no result shown. An excerpt weighted towards active compounds, which were near 1.8% of everything screened. Unless noted, no stated cut-off is given here; in the data, active means inhibition above about 22%; inactive means the rest.

SMILES	Ba/F3 V617F tox	IEC-6 tox-1	APP transl inh	KLF5 inhibitor	BaF3 tox	BaF3 parental 2	JAK2V617F confrm	IEC-6 tox confirm	others
CCCNC1=C(N(C(C)=O)c2cccc(F)c2)C(=O)c2ccccc2C1=O	101	65	49	96	104	/	/	41	KLF5 inh confirm=.;IEC-6 tox-2=53
CCN1C/C(=C/c2ccc(OC)c(O)c2)C(=O)/C(=C/c2ccc(OC)c(O)c2)C1	52	32	88	.	.	.	98	42
O=C(CCl)NCc1cc(-c2ccc(Cl)cc2)no1	24	24	.	.	.	.	75	31
CCOC(=O)COc1cccc2c(=O)n(CC(=O)NCc3ccccc3)ccc12	73	23	/	81	68	/	/	46	KLF5 inh confirm=80;IEC-6 tox-2=30
Cc1nn(C)c(C)c1/C=C(/C(=O)C(C)(C)C)n1cncn1	.	.	/	.	.	/	/	/
CCC(=O)N1c2ccc(S(=O)(=O)CCC(=O)N3CCN(c4ccccc4F)CC3)cc2CC1C (stereo unspecified)	/	.	/	.	/	/	/	/
N=C(N)N=Nc1c(O)[nH]c2ccc(Br)cc12	.	.	.	.	.	/	/	/
O=C(N/N=C/c1ccccc1Cl)c1[nH]c2ccc(Br)cc2c1-c1ccccc1	47	56	96	.	.	88	100	70
COc1ccc(C=C2C(=O)c3ccccc3C2=O)cc1O	.	.	.	.	.	/	/	/
O=C(CN1C(=O)c2ccccc2S1(=O)=O)c1ccc2c(c1)OCCCO2	.	.	/	101.1	.	/	/	/	KLF5 inh confirm=108.5;IEC-6 tox-2=.
Cc1noc(/C=C/N(C)C)c1S(=O)(=O)N1CCCC(C(=O)NCCC2=CCCCC2)C1 (stereo unspecified)	.	.	.	.	.	/	/	.
O=C(CN1CCOCC1)Nc1ccccc1Sc1ccc(Cl)cc1	.	.	.	.	.	/	/	/
COC(=O)/C=C/S(=O)(=O)c1ccc(NC(C)=O)cc1	26	27	83	.	.	.	.	.
C#Cc1ccc([C@@H]2C=C(C(=O)N3CCN(Cc4ccccc4)CC3)O[C@H](OCCCCO)C2)cc1	93.9	.	.	66.0	87.5	/	/	/	KLF5 inh confirm=72.9;IEC-6 tox-2=.
O=C(O)/C=C/c1ccc([N+](=O)[O-])o1	.	.	.	.	.	/	/	/
CC(=O)N1CCc2cc(S(=O)(=O)NC(CC(C)C)C(=O)N3CCCC3)ccc21 (stereo unspecified)	/	.	/	.	/	/	/	/
COc1cccc(C(=O)COC(=O)CCC(=O)c2ccccc2)c1	/	.	/	.	/	/	/	/
N#Cc1ncc(-c2ccc3c(c2)OCCOCCOCCOCCOCCO3)nc1C#N	34	32	.	.	.	.	43	.
COc1ccc(-c2[nH]ncc2CN2CCC(O)(c3ccc(Cl)cc3)CC2)cc1	41	34	/	.	.	34	41	23
COc1ccccc1C(=O)Nc1nc2ccccc2[nH]1	/	80	/	101	/	/	/	69	KLF5 inh confirm=105;IEC-6 tox-2=58
Cc1ccccc1OCC(=O)Nc1cccc(C(=O)O)c1	.	.	68.3	95.2	.	/	/	/	KLF5 inh confirm=96.0;IEC-6 tox-2=.
CCn1c(=O)c(=O)[nH]c2cc(C(=O)N3CCN(Cc4ccc5c(c4)OCO5)CC3)ccc21	.	.	.	.	.	/	/	/
CN1/C(=C\C(=O)Nc2ccc(Cl)cc2)C(C)(C)c2ccccc21	.	.	.	.	.	/	/	/
COc1cc(C2=NOC(C(=O)NCc3ccc(F)cc3)C2)cc(OC)c1OC (stereo unspecified)	79	86	95	73	78	/	/	55	KLF5 inh confirm=85;IEC-6 tox-2=65
Cc1noc(C)c1CSc1nc2ccccc2c(=O)n1-c1ccccc1	29	30	.	.	.	33	54	38
SMILES	Ba/F3 V617F tox	IEC-6 tox-1	APP transl inh	KLF5 inhibitor	BaF3 tox	BaF3 parental 2	JAK2V617F confrm	IEC-6 tox confirm	others
O=C(NC1CCCc2ccccc21)c1n[nH]c(=O)c2ccccc12 (stereo unspecified)	24	23	.	.	.	.	42	34
COc1ccc(NC(=O)/C(Cl)=C(/Cl)S(=O)(=O)Cc2ccc(C)cc2)cn1	33	23	86	.	.	88	98	43
Cc1cccc(C)c1NC(=O)Cn1cnc2c(=O)n(C)c(=O)n(C)c21	.	.	.	.	.	/	/	/
O=C(CNC(=O)c1nc[nH]c1C(=O)N1CCN(c2ccccc2)CC1)OCc1ccccc1	/	.	/	.	/	/	/	/
OC1(c2ccc(Cl)cc2)CCN(Cc2cn[nH]c2-c2ccc(F)cc2)CC1	45	43	/	.	.	.	34	26
O=C(Nc1cccc(Cl)c1)Nc1cnccn1	/	.	/	.	/	/	/	/
CCC(=O)N(C1=C(NC(C)C)C(=O)c2ccccc2C1=O)C(C)C	.	.	.	.	.	/	/	/
CSc1nsc(SCC(=O)Nc2ccc(C(N)=O)cc2)n1	/	.	/	.	/	/	/	/
Cc1[nH]c(C)c(S(=O)(=O)N2CCN(c3ccccc3F)CC2)c1C(=O)N1CCCC1	/	.	/	.	/	/	/	/
O=C(O)CCn1c2c(c3ccccc31)CCCC2	.	.	.	.	.	/	/	/
O=S(=O)(c1cccs1)N1CCN(c2ccc(O)cc2)CC1	66	24	/	.	.	.	60	.
CC(C)(C)C(=O)Nc1cc2nn(-c3ccccc3)nc2cc1Cl	.	.	.	83	.	/	/	/	KLF5 inh confirm=93;IEC-6 tox-2=.
Cc1c(C(=O)OCC(=O)N2CC(=O)Nc3ccccc32)oc2ccccc12	.	.	.	.	.	/	/	/
COc1ccc(OCCCC(=O)Nc2cccc(C(C)=O)c2)cc1	73	89	.	.	.	.	.	.
CCc1ccc(/C=N/NC(=O)c2cc(C3CC3)nc3ccccc23)s1	42	34	.	.	.	63	95	54
CCOC(=O)C1(CCOC)CCN(Cc2ccc(C3CCCCO3)s2)CC1 (stereo unspecified)	.	.	.	.	.	/	/	/
COc1cc(SC)ccc1C(=O)Nc1nc2ccccc2[nH]1	/	77	/	100	/	/	/	59	KLF5 inh confirm=98;IEC-6 tox-2=44
O=C(CCl)N=c1sccn1Cc1cccc2ccccc12	102	92	.	.	.	.	99	.
CCOc1cccc(-c2c(C(=O)N/N=C(\C)c3ccncc3)nnn2-c2nonc2N)c1	/	.	/	.	/	/	/	/
Nc1nc(Cl)nc(N(c2ccccc2)c2ccccc2)n1	.	.	.	.	.	/	/	/
Nc1nc(CCl)nc(N(c2ccccc2)c2ccccc2)n1	97	90	/	.	.	.	99	.
O=C(O)c1cccc(COc2ccc3c(c2)CCC3)c1	.	.	/	97.6	.	/	/	/	KLF5 inh confirm=99.8;IEC-6 tox-2=.
O=C(Cc1ccc(Cl)cc1)Nc1ccc2c(c1)C(=O)NC2=O	.	.	.	.	.	/	/	/
CCc1ccc(OCC(=O)NNC(=S)NC(=O)C2CCCCC2)c(Br)c1	/	.	/	.	/	/	/	/
CSc1ccccc1NC(=O)CSCc1ccc(C)cc1	.	.	.	.	.	/	/	/
Cn1c(=NC(=O)CCl)sc2ccccc21	.	.	.	.	.	/	/	/
